# Article PMC4336329 (PLoS ONE, 2015)
# Out of some 310,000 compounds screened, about 14,000 (4.5%) showed an effect of 50% or more. Effects have a minus sign here. What follows is part of a selection rich in strong results, with near analogues and random picks from the rest.
# Target: human ether-à-go-go-related gene (hERG) potassium channel (human, UniProt Q12809)
# Assay: primary screen, population patch clamp on CHO cells stably expressing hERG; higher = less effect of the substance
# 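Note: peak tail current of the secondary pulse compared with the same well before compound.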
# Sequence of human ether-à-go-go-related gene (hERG) potassium channel (Q12809 whole entry, looked up): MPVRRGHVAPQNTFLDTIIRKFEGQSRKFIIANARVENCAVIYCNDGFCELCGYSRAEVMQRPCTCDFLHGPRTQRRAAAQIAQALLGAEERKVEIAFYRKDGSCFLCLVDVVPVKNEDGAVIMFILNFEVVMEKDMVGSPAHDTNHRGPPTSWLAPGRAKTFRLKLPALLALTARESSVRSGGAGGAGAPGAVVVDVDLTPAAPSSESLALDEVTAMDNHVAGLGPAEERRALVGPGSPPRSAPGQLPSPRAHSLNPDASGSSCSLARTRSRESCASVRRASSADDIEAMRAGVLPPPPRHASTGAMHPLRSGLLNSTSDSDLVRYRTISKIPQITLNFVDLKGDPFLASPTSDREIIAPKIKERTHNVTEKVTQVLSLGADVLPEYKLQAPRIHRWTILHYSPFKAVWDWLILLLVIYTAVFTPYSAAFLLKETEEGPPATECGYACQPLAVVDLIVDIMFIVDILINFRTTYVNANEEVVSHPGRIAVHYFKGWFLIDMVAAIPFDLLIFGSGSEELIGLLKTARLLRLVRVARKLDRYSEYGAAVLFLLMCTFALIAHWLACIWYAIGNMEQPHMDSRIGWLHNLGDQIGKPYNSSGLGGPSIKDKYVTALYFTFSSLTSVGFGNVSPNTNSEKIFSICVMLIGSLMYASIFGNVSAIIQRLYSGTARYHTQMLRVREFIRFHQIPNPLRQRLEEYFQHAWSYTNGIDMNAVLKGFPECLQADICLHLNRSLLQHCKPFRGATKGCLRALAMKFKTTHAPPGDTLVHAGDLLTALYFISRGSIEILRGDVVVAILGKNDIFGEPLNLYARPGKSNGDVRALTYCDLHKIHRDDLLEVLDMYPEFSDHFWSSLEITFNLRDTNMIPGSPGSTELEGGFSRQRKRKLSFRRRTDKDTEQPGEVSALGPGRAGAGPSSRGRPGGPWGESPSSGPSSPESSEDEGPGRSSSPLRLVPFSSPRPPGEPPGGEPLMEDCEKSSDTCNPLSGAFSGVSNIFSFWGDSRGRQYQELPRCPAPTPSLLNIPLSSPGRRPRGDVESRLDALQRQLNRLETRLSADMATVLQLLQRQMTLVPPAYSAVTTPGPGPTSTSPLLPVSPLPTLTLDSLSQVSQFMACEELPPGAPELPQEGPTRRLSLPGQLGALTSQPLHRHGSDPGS
row,Structure (SMILES),"hERG current change (%, negative = inhibition) at 10uM [%]"
1,Cc1c(OCC(=O)NCC(O)c2ccccc2)ccc2c3c(c(=O)oc12)CCC3 (stereo not shown),-8.23
2,O=C1CCN(C(=O)Nc2cccc(Cl)c2)N1,14.1
3,CC(C)CNC(=O)C(=O)NCCCN1CCOCC1,-61.6
4,COc1cc(C2=NOC(C(=O)NC3CCCCC3)C2)cc(OC)c1OC (stereo not shown),-8.08
5,C=CCN1C(=O)NC(=O)/C(=C/c2ccc(OC)c(COc3ccc(NC(C)=O)cc3)c2)C1=O,8.75
6,c1ccc(CCNc2nc(-c3ccccn3)nc3ccccc23)cc1,-78.6
7,CCOc1ccccc1CN1C2CCC1CC(c1ccc(C)cc1)C2 (stereo not shown),-60.9
8,COc1cccc(-n2c(SCC(=O)Nc3nccs3)nnc2-c2ccoc2C)c1,-76.8
9,COc1ccc(/C=N/NC(=O)c2ccc3nc[nH]c3c2)c(OC)c1OC,12.9
10,CCCN(CCC)S(=O)(=O)c1ccc(NC(=O)C2CCCO2)cc1 (stereo not shown),-64.4
11,COc1ccc(OC)c(CN2CCN(Cc3cc(=O)oc4cc(O)ccc34)CC2)c1,-74.8
12,COc1ccccc1NC(=O)N1CCN(c2ncccn2)CC1,6.96
13,CCc1c(C)nc2ncnn2c1N1CCCC(C(=O)NCCc2ccc(OC)cc2)C1 (stereo not shown),-19.6
14,CC1(c2ccccc2)NC(=O)N(CC(=O)N2CCOCC2)C1=O (stereo not shown),3.77
15,CC1CCN(c2nc(NCc3ccco3)nc(N)c2[N+](=O)[O-])CC1,-11.9
16,O=S(=O)(c1ccccc1)N1CCCCC1c1cccnc1 (stereo not shown),2.3
17,N=c1c(S(=O)(=O)c2ccccc2)cc2c(=O)n3ccccc3nc2n1CCCN1CCOCC1,-65.9
18,CC/C(=N\NC(=S)Nc1ccc(OC)cc1)c1ccc(OC(F)F)cc1,-4.32
19,COc1ccc(NS(=O)(=O)c2ccc(N3CCOCC3)c(NC(=O)c3ccccc3Br)c2)cc1,-11.2
20,COc1cc(CN2CCC(C(=O)N3CCN(c4ccccc4F)CC3)CC2)cc(OC)c1OC.O=C(O)C(=O)O,-22.6
21,COc1ccc(CC(C)N2CCN(Cc3ccccc3)CC2)cc1OC (stereo not shown),-33.1

row,Structure (SMILES),"hERG current change (%, negative = inhibition) at 10uM [%]"
1,CC(C)(Oc1ccc(Cl)cc1)C(=O)NCC(c1ccco1)N1CCCCC1 (stereo not shown),-20.2
2,COc1ccc([C@H]2CC(=O)C=C(c3ccc(CO)cc3)C2)cc1,-4.98
3,O=C(c1cccs1)N1CCC(c2ccccc2)C1 (stereo not shown),-1.16
4,O=c1n(-c2cccc(Cl)c2)c(=O)n2n1CCC2,-6.81
5,COc1ccc(C(=O)COC(=O)CCn2nnc(-c3cccs3)n2)cc1,10.6
6,O=C(O)CC(SCC(=O)Nc1ccccc1)C(=O)O (stereo not shown),23
7,O=C1C2C3C=CC(C4CC34)C2C(=O)N1/N=C/c1ccc(-c2ccc(Cl)cc2[N+](=O)[O-])o1 (stereo not shown),-13.5
8,CCn1c2ccccc2c2cnc(N=CN(C)C)c(C#N)c21,-24
9,C=CCc1ccccc1OCC(O)CN1CCN(c2ccc(C)cc2)CC1 (stereo not shown),-44.7
10,CCN1CCCC1CN(Cc1cc2cc(OC)ccc2[nH]c1=O)C(=O)NCc1ccccc1 (stereo not shown),-46.4
11,CC(=O)c1cccc(NC(=O)NCc2cccnc2)c1,12.2
12,CC1(C)CC(=O)C(C=NCCN2CCN(C3CC(=O)N(c4ccc(F)cc4)C3=O)CC2)=C(O)C1 (stereo not shown),6.86
13,CN(CCOc1ccccc1)C(=O)c1cc([N+](=O)[O-])ccc1N1CCOCC1,-27.3
14,CC1(C)CC2(CC(c3ccccc3)Oc3cc(O)ccc32)NC(=S)N1 (stereo not shown),-1.82
15,O=C(O)c1ccc2c(=O)n3cc(C(=O)c4ccccc4O)cc(Cl)c3nc2c1,1.38
16,O=C(COc1ccc(-c2ccccc2)cc1)N1CCCC1,-54.5
17,O=S(=O)(c1ccc(Cl)nc1)N1CCCCC1,-1.17
18,O=C(COC(=O)c1ccccc1F)NNC(=O)c1ccccc1,8.17
19,C(#Cc1ccccc1)C[N+]1(CC#Cc2ccccc2)CCCC1.[Br-],-55.5
20,CCOC(=O)N1CCN(c2ncc(C(F)(F)F)cc2Cl)CC1,21.4
21,Cc1nn(C)c2c(=O)c(=O)c2n(C)[nH]1,18

row,Structure (SMILES),"hERG current change (%, negative = inhibition) at 10uM [%]"
1,CCOc1ccc(OCCC(=O)N(CC)CC(=O)NCc2ccc(Cl)cc2)cc1,-60.5
2,O=C(c1[nH]nc2c1CCc1ccccc1-2)N1CCN(Cc2ccc3c(c2)OCO3)CC1,-26.9
3,N#Cc1cc2ccccc2nc1SCC(=O)Nc1ccc(S(=O)(=O)N2CCCC2)cc1,6.03
4,Cc1ccc(-n2nc(C)c3c2OC(N)=C(C#N)C3c2ccncc2)cc1 (stereo not shown),7.07
5,CCOc1ccc(/C(O)=C2/C(=O)C(=O)N(CC3CCCO3)C2c2ccco2)cc1 (stereo not shown),14.2
6,CCOC(=O)c1cccc(NC(=O)/C(=C\c2ccccc2)NC(=O)c2ccccc2Cl)c1,3.62
7,Cc1c(C)n2c(SCC(=O)NCc3ccc4c(c3)OCO4)nnc2[nH]c1=O,7.88
8,Cc1ccc(CC(=O)N2CCN(C)CC2)cc1,18.1
9,CC(C)(CN1CCCCC1)NS(=O)(=O)c1ccc(Cl)cc1,-13.4
10,COc1ccc(NC(=O)CN(C)C(=O)C(C)Sc2ccccc2)cc1 (stereo not shown),5.43
11,Cc1cc(NCCCn2ccnc2)n2nc(C)c(-c3ccc(Cl)cc3)c2n1,-71.8
12,CSC1=N/C(=C\c2c(F)cccc2Cl)C(=O)S1,-17.5
13,CCc1[nH]c(=S)c(C#N)c2c1CCCC2,14.9
14,COc1cc2c(cc1OC)CN(CC(=O)Nc1ccc(C)cc1)CC2,-16.4
15,Cc1ccccc1NC(=O)c1cccc(S(=O)(=O)Oc2ccc([N+](=O)[O-])cc2)c1,-24.5
16,Cc1sc2ncnc(N3CCN(S(=O)(=O)c4ccc(Br)cc4)CC3)c2c1C,-47.5
17,COC(=O)c1ccnc(/C=N/O)c1,10.7
18,O=C(c1ccc(OC2CCN(Cc3ccc(F)cc3)CC2)cc1)N1CCCC1,-24
19,Cc1ccc(NC(=O)c2cccc(S(=O)(=O)NCc3ccccc3)c2)nc1,-50.7
